An excerpt weighted towards active compounds, which were near 3% of everything screened.
LGR2 antag: inhibitors of bursicon-induced Drosophila LGR2 receptor cAMP signaling; AID 720647; inhibition, % at 9.99 µM; actives 0.35% (n = 380,000); HEK293 LGR2, CRE-luciferase, bursicon-stimulated, 4 h;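 active = drop in luminescence signal, shown as inhibition above about 50% in the replicate tests, limit read from the data, passing the limit was not always enough; inconclusive = probably only some replicates passing the limit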;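 also: agonist challenge used bursicon conditioned medium at about half maximal strength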
MITF act: MITF TRPM1 promoter activation in melanoma cells. SK-MEL-5 TRPM1-promoter luciferase, 24 h; % of positive control, neutral wells = 0. activation, % at 12.5 µM. actives 0.75% (n = 300,000);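 active = mean activation of at least 80% with every replicate also reaching 80%; inconclusive = mean reaches 80% but some replicate falls short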;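 also: 0% = neutral control wells and 100% = parthenolide positive control wells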
TWEAK Fn14 block: TWEAK-Fn14 signaling inhibition; TWEAK-stimulated Fn14 reporter cells, luciferase luminescence, 8 h; inhibition, % at 10 µM; actives 2% (n = 360,000); in the data active = inhibition above about 50%
TROY NFkB inh: inhibitors of TROY-dependent NF-kB signaling | Q293 LMP1-TROYcd NF-kB luciferase reporter, 4 h | inhibition, % at 10 µM | AID 1347056 | actives 0.98% (n = 360,000);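 active = compounds whose plate-normalised and pattern-corrected inhibition of the luciferase reporter signal at the single screening dose is 50% or more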
TRPM1 prom inh: inhibitors of MITF-driven TRPM1 promoter in melanoma cells; SK-MEL-5 TRPM1 promoter luciferase, 24 h; actives 0.83% (n = 330,000); inhibition, % at 12.5 µM;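 active = mean inhibition across replicates of 60% or more, whatever share of single replicates reaches that level; inconclusive = some that reach 60%, reason not given; inactive = mean inhibition across replicates below 60%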
EBV LMP1 NFkB: reduces LMP1-driven NF-kappaB luciferase signal; inhibition, % at 12.5 µM; actives 0.69% (n = 350,000); LMP1-induced NF-kappaB luciferase reporter cells, luminescence; in the data active = inhibition above about 41%; inconclusive = no clear call, values can overlap the other calls;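 also: 0% = neutral control wells and 100% = reference inhibitor control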
Starred values were filed as active, the others as inactive.

How did Cn1c(=O)c2[nH]c(N=Nc3ccc(N)cc3N)nc2n(C)c1=O do in these assays?
LGR2 antag: -7; TWEAK Fn14 block: 8; TROY NFkB inh: -12; TRPM1 prom inh: 10; EBV LMP1 NFkB: 51*

How did COc1cccc(NC(=O)CSc2nnc(-c3cc(C)n(-c4ccccc4)c3C)o2)c1 do in these assays?
MITF act: -17; TWEAK Fn14 block: 89*; TROY NFkB inh: 36; TRPM1 prom inh: 17; EBV LMP1 NFkB: 26

What do the screens show for `COc1cccc(CNC(=O)C[C@@H]2CC[C@H](NC(=O)C3CCC3)[C@@H](CO)O2)c1`?
LGR2 antag: 2

Results for Cc1cccc(N2CCN(C(=O)c3ccc(S(=O)(=O)N(C)c4ccccc4)cc3)CC2)c1C ?
MITF act: -18; TWEAK Fn14 block: 61*; TROY NFkB inh: 30; TRPM1 prom inh: 18; EBV LMP1 NFkB: 8

Results for Cc1ccc2nc(Cl)c(/C=N/NC(=O)c3ccccc3O)cc2c1 ?
LGR2 antag: -4; MITF act: 3; TWEAK Fn14 block: -10; TROY NFkB inh: 52*; TRPM1 prom inh: -1; EBV LMP1 NFkB: -2

What do the screens show for `COc1ccc2c(c1)CCC/C2=N/OC(=O)c1ccccc1OC`?
MITF act: 9; TWEAK Fn14 block: -35; TROY NFkB inh: -79; TRPM1 prom inh: -7; EBV LMP1 NFkB: -1

How did N#Cc1ccc(-c2ccc3c(c2)[C@@H]2[C@@H](CCN2C(=O)C2CCC2)[C@H](CO)N3)cc1 do in these assays?
LGR2 antag: -3

Results for Cc1cc(OCC(=O)Nc2sc3c(c2C#N)CC(C)(C)NC3(C)C)c(C(C)C)cc1Cl ?
LGR2 antag: 11; MITF act: -1; TWEAK Fn14 block: -12; TROY NFkB inh: 35; TRPM1 prom inh: -2; EBV LMP1 NFkB: -17

How did COc1ccc(NC(=O)Nc2ccc3c(c2)C(=O)N([C@H](C)CO)C[C@H](C)[C@@H](CN(C)C(=O)Nc2ccc(C(F)(F)F)cc2)OCCCC[C@H](C)O3)cc1 do in these assays?
LGR2 antag: 2

Results for COc1ccc2c3c([nH]c2c1)[C@H](CO)N(Cc1ccccc1)CC31CN(C(=O)c2cccnc2)C1 ?
LGR2 antag: 9

How did CCC(=O)N1CCC2(CC1)CN(CC1CCCCC1)[C@@H](CO)c1c2c2ccc(OC)cc2n1C do in these assays?
LGR2 antag: -32

What do the screens show for `O=C(c1ccc(COc2ccccc2Cl)o1)N1CCCC1`?
MITF act: -30; TWEAK Fn14 block: -8; TROY NFkB inh: -3; TRPM1 prom inh: 27; EBV LMP1 NFkB: 47*

What do the screens show for `CCN(CC(=O)Nc1ccc2c(c1)OCCO2)C(=O)c1ccc([N+](=O)[O-])s1`?
LGR2 antag: -28; MITF act: -70; TWEAK Fn14 block: -3; TROY NFkB inh: -24; TRPM1 prom inh: 71*; EBV LMP1 NFkB: -2

What do the screens show for `CCCCC(c1nnnn1CCOC)N1CCN(CC)CC1` (stereo unspecified)?
MITF act: -6; TWEAK Fn14 block: -3; TROY NFkB inh: -3; TRPM1 prom inh: 5; EBV LMP1 NFkB: 1

How did COc1cc(C2C(C#N)=C(N)Oc3cc4c(cc32)OCO4)cc(OC)c1OC (stereo unspecified) do in these assays?
LGR2 antag: 3; MITF act: -77; TWEAK Fn14 block: -2; TROY NFkB inh: 28; TRPM1 prom inh: 77*; EBV LMP1 NFkB: 7

How did CCOC(=O)c1c[nH]c(=O)c(Br)c1O do in these assays?
LGR2 antag: 5; MITF act: 0; TWEAK Fn14 block: 11; TROY NFkB inh: 16; TRPM1 prom inh: 1; EBV LMP1 NFkB: 61*

What do the screens show for `O=[N+]([O-])c1ccccc1CCc1cnc(Cl)s1`?
LGR2 antag: -3; MITF act: 12; TWEAK Fn14 block: 58*; TROY NFkB inh: 52*; TRPM1 prom inh: -9; EBV LMP1 NFkB: -3

How did N#C/C(=C\c1ccc(O)c(O)c1)C(=O)N1CCCC1 do in these assays?
LGR2 antag: -33; MITF act: -7; TWEAK Fn14 block: -35; TROY NFkB inh: -5; TRPM1 prom inh: 9; EBV LMP1 NFkB: -7

How did CCOc1ccc(C2NC(=O)NC(C)=C2C(=O)OCc2ccccc2)cc1 (stereo unspecified) do in these assays?
LGR2 antag: -9; TWEAK Fn14 block: -8; TROY NFkB inh: 20; TRPM1 prom inh: -11; EBV LMP1 NFkB: -30

What do the screens show for `C[C@H](CO)N1C[C@H](C)[C@@H](CN(C)CC2CCCCC2)Oc2ccc(NC(=O)Cc3ccccc3)cc2CC1=O`?
LGR2 antag: 11

How did CSc1nsc(SCC(=O)Nc2ccccc2)n1 do in these assays?
LGR2 antag: -24; MITF act: 43; TWEAK Fn14 block: -9; TROY NFkB inh: -27; TRPM1 prom inh: -42; EBV LMP1 NFkB: -19

What do the screens show for `Cc1ccc2nc(-c3ccc(NC(=O)COC(=O)c4ccco4)cc3)sc2c1`?
LGR2 antag: 66*; MITF act: 42; TWEAK Fn14 block: 52*; TROY NFkB inh: 7; TRPM1 prom inh: -38; EBV LMP1 NFkB: 18

What do the screens show for `CCN1CCN(c2ccc(NC(=O)c3ccc(F)cc3)cc2Cl)CC1`?
LGR2 antag: 11; MITF act: 7; TWEAK Fn14 block: 0; TROY NFkB inh: -38; TRPM1 prom inh: -5; EBV LMP1 NFkB: -8

How did Cc1ccccc1OCc1nc(-c2ccc(NC(=O)c3ccco3)cc2)no1 do in these assays?
MITF act: 103*; TWEAK Fn14 block: 18; TROY NFkB inh: 10; TRPM1 prom inh: -102; EBV LMP1 NFkB: 3

Results for COC(=O)c1ccccc1NC(=O)C(C)c1ccc([N+](=O)[O-])cc1 (stereo unspecified) ?
LGR2 antag: -18; MITF act: -8; TWEAK Fn14 block: 4; TROY NFkB inh: -19; TRPM1 prom inh: 4; EBV LMP1 NFkB: 62*

How did Cn1c2ccccc2c(=O)c2cc(C#CC3=CCCCC3)ccc21 do in these assays?
LGR2 antag: 9; MITF act: -17; TWEAK Fn14 block: 48; TROY NFkB inh: 60*; TRPM1 prom inh: 13; EBV LMP1 NFkB: -10

Results for Cc1ccc(-c2ccc3c(c2)O[C@@H](CN(C)Cc2ccncc2)[C@@H](C)CN([C@@H](C)CO)S3(=O)=O)cc1 ?
LGR2 antag: -21

How did O=C(O)CN1C(=O)/C(=C\c2ccccc2OCc2ccc(Cl)cc2)SC1=S do in these assays?
LGR2 antag: 13; MITF act: 4; TWEAK Fn14 block: -24; TROY NFkB inh: -33; TRPM1 prom inh: -3; EBV LMP1 NFkB: 10

What do the screens show for `COc1ccc(NC(=O)C2(C)CCN2C(=O)Cc2ccc(Cl)cc2Cl)cc1OC` (stereo unspecified)?
LGR2 antag: -19; TWEAK Fn14 block: 2; TROY NFkB inh: -4
